# Laboratory results from PubChem BioAssay (Tox21).
# Where “and” joins values, the source holds several entries; their conditions need not be identical. Identical values can stand only once. Records with an inconclusive call do not appear. Entries that show only a call come without a potency. Calls of active or inactive are those of the source. Calls follow the shape of the dose curve; as a rule, active = well fitted cell-killing curve with a large enough effect in the repeat runs; inconclusive = weak or mixed curves, or effect the other way; inactive = no such curve, though single readings can be large or run the other way.
# Test: qHTS assay to identify small molecule antagonists of the peroxisome proliferator-activated receptor gamma (PPARg) signaling pathway - cell viability counter screen (AID 743194); also: nearly all actives have a fitted effect of over 55% in size
# Conditions: PPARg-bla HEK293H viability, CellTiter-Glo luminescence, 17 h; Potency: co-treated with 50 nM rosiglitazone; series mostly up to 62.6 µM
# Description: U.S. Tox21 Program National Center for Advancing Translational Sciences [NCATS] NIH Chemical Genomics Center [NCGC] U.S. Environmental Protection Agency [EPA] National Institutes of Environmental Health Sciences [NIEHS] National Toxicology Program [NTP] U.S. Food and Drug Administration [FDA] Tox21 Assay Overview: The peroxisome proliferator-activated receptors (PPARs) are lipid-activated transcription factors of the nuclear receptor superfamily with three distinct subtypes namely PPAR alpha, PPAR delta (also called PPAR beta) and PPAR gamma (PPARg). All these subtypes heterodimerize with Retinoid X receptor (RXR) and these heterodimers regulate transcription of various genes. PPAR-gamma receptor (glitazone receptor) is involved in the regulation of glucose and lipid metabolism. To identify the compounds that activate PPAR-gamma signaling, GeneBLAzer PPAR gamma UAS-bla HEK293H cell line (Invitrogen, Carlsbad, CA, USA) containing a beta-lactamase reporter gene under the control of an Upstream Activator Sequence (UAS) was used to screen the Tox21 compound library. The cytotoxicity of the Tox21 compound library against the PPARg-bla cell line was tested in parallel by measuring the cell viability using CellTiter-Glo assay in the same wells.
# Tox21 Assay Protocol Summary: PPARg-bla cells were dispensed at 3000 cells/5uL/well in 1536-well black wall/clear bottom plates using a Multidrop Combi (Thermo Fisher Scientific, Waltham, MA) dispenser. After the assay plates were incubated at 37 C and 5% CO2 for 5 h, 23 nL of compounds dissolved in DMSO, positive controls or DMSO only was transferred to the assay plate by a Pintool station (Kalypsys, San Diego, CA), followed by addition of 1ul Rosiglitazone (50 nM, final concentration in the wells). The assay plates were incubated at 37 C for 17 h, and then 1 uL of LiveBLAzerTM B/G FRET substrate was added using a Bioraptr Flying Reagent Dispenser (FRD) workstation (Beckman Coulter, Indianapolis, IN, USA). The assay plates were incubated at room temperature for 1 h and fluorescence intensity was measured by an Envision plate reader (PerkinElmer, Shelton, CT). For cell viability readout that measures cytotoxicity, 4 ul/well of CellTiter-Glo reagent was added into the assay plates using a Flying Reagent Dispenser. After 30 min incubation at room temperature, the luminescence intensity in the plates was measured using a ViewLux plate reader (PerkinElmer).
# Potency is read from the fitted curve at half-maximal effect.
row,SMILES,Potency
1,[Cl-].[Cl-].[Hg+2],21.8 µM (active) and 21.9 µM (active)
2,CON(C)C(=O)Nc1ccc(Cl)cc1,inactive
3,C=C(C)C(=O)OCCCCOC(=O)C(=C)C,inactive
4,CC(C)[C@@H](C(=O)O[C@@H](C#N)c1cccc(Oc2ccccc2)c1)c1ccc(Cl)cc1,inactive
5,O=C1c2ccccc2C(=O)N1SC(Cl)(Cl)Cl,2.19 µM (active)
6,O=C(O)C(F)(F)C(F)(F)C(F)(F)C(F)(F)C(F)(F)F,inactive
7,CCCC[P+](CC)(CCCC)CCCC (tested in a mixture with another compound),inactive
8,O=[N+]([O-])c1cc(Cl)c(Cl)cc1Cl,inactive
9,O=C(O)C(O)C(O)C(=O)O (stereo not given),inactive
10,COc1ccc(C(=O)c2c(C)n(CCN3CCOCC3)c3ccccc23)cc1,inactive
11,CN1C(=O)CN=C(c2ccccc2)c2cc([N+](=O)[O-])ccc21,inactive
12,O=C(NCNC(=O)NC1C(=O)NC(=O)N1CO)NC1C(=O)NC(=O)N1CO (stereo not given),inactive
13,O=C(O)C(F)(F)C(F)(F)C(F)(F)C(F)(F)C(F)(F)C(F)(F)C(F)(F)C(F)(F)F,inactive
14,O=C(O)c1cc(I)cc(I)c1I,inactive
15,CCC1(CC)C(=O)NC(=O)NC1=O,inactive
16,SCc1ccccc1,inactive
17,CCC[N+](CCC)(CCC)CCC,inactive
18,C[N+]1(CCC(C(N)=O)(c2ccccc2)c2ccccc2)CCCCC1,inactive
19,OCCCl,inactive
20,Nc1cccc2ccccc12,inactive

row,SMILES,Potency
1,Nc1ccccc1C(=O)OCC(O)CO (stereo not given),inactive
2,CC1(C)CC(=O)CC(C)(C)N1[O],inactive
3,C=CC(C)(CCC=C(C)C)OC(=O)c1ccccc1N (stereo not given),inactive
4,C[N+](C)(C)CC1CO1 (stereo not given),inactive
5,Cc1cccc(C)c1NC1=NCCCS1,inactive
6,CC(Oc1cc(Cl)c(Cl)cc1Cl)C(=O)O (stereo not given),inactive
7,CNC(=O)Oc1cccc(N=CN(C)C)c1,inactive
8,c1ccc2sc(SNC3CCCCC3)nc2c1,inactive
9,Nc1c(Br)cc(Br)c2c1C(=O)c1ccccc1C2=O,inactive
10,C=CCN1C[C@H](C)N([C@H](c2ccc(C(=O)N(CC)CC)cc2)c2cccc(OC)c2)C[C@H]1C,inactive
11,CCOP(=S)(OCC)Oc1ccc(S(C)=O)cc1 (stereo not given),inactive
12,ClCc1ccccc1Cl,inactive
13,NC(=O)CF,inactive
14,C=CC(=O)OCC,inactive
15,COC1=CC(=O)O[C@@H](/C=C/c2ccc3c(c2)OCO3)C1,inactive
16,O=C(CCl)CCl,21.9 µM (active)
17,O=C1NC(=O)C(=O)C(=O)N1,inactive
18,CCCC1CCCCN1 (stereo not given),inactive
19,CCCCCCCCCCCC[N+](C)(C)CCOc1ccccc1,21.9 µM (active) and 13.3 µM (active)
20,Clc1ccccc1,inactive
